Reference: article PMC5540273 (PLoS ONE, 2017)
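Further: KINOMEscan kinase panel screen.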

These compounds were tested on BMPR2. Conditions: concentration: 1 μM,replicates: in singlicate; n = 1.
For `CS(=O)c1ccc(-c2coc3ccc(-c4n[nH]c(=O)o4)cc23)cc1` (stereo not shown), the “%Inh” value was 9%. With `O=C(Nc1cccc(Oc2ccc3nccn3n2)c1)Nc1cccc(C(F)(F)F)c1` the “%Inh” value was 0%. With `CCNCC(Cc1ccccc1)NC(=O)c1cc(Br)c(-c2ccnc3[nH]ccc23)s1.Cl.Cl` (stereo not shown) [GSK1383280] the “%Inh” value was 0%. `COC(=O)Nc1nc2cc(Oc3ccc(NC(=O)Nc4cc(C(F)(F)F)ccc4Cl)cc3)ccc2[nH]1.Cl` [GW697465] was tested, and the “%Inh” value was 21%. For `COc1cc2nccc(Nc3ccc(Oc4ccccc4)cc3)c2cc1OC.Cl` [GI261656], the “%Inh” value was 7%. In the case of `Cc1ccc2c(-c3ccnc(Nc4ccc(C(F)(F)F)cc4)n3)cnn2n1` [GW819776], the “%Inh” value is reported as 32%. With `O=C(Nc1ccccc1)c1cccc(Oc2ccc3nccn3n2)c1` the “%Inh” value was 22%. In the case of `C[C@@H](Oc1cc(-n2cnc3cc(-c4ccncc4)ccc32)sc1C(N)=O)c1ccccc1Cl` [GSK479719], the “%Inh” value is reported as 0%. In the case of `CS(=O)(=O)Nc1ccc(-c2ccnc3[nH]ccc23)cc1` [GSK993273], the “%Inh” value is reported as 43%. With `NC(=O)c1ccc(-c2cc3ncnc(SCC(=O)O)c3s2)cc1` the “%Inh” value was 0%. For `CN(c1ccc2c(c1)nc(NCc1ccc(F)cc1)n2C)c1ccnc(Nc2ccc(CS(C)(=O)=O)cc2)n1.Cl` [GW813244], the “%Inh” value was 10%. With `Cn1ccc2ncnc(Oc3ccc(NC(=O)Nc4cccc(C(F)(F)F)c4)c(F)c3)c21` the “%Inh” value was 0%. For `CCOC(=O)N1CCC(n2cnc(-c3ccc(F)cc3)c2-c2ccnc(N)n2)CC1` [SB-219952], the “%Inh” value was 22%. For `Cc1cccc2c(-c3ccncc3)c(-c3ccc(F)cc3)nn12.Cl` [GW461487], the “%Inh” value was 0%. With `N#Cc1cccc(C(=O)NC2CCN(c3ccnc(Nc4ccc(F)cc4)n3)C2)c1` (stereo not shown) [GSK1379708] the “%Inh” value was 0%. With `Cc1n[nH]c2cc(Nc3ccnc(Nc4cccc(CN5CCOCC5)c4)n3)ccc12` [GW682569] the “%Inh” value was 6%. For `Cn1cc(-c2cccc3c(N)c(C(N)=O)nnc23)cn1`, the “%Inh” value was 72%. For `Nc1nccc(-c2ccc3c(N)n[nH]c3c2)n1` [GSK1034945], the “%Inh” value was 0%. With `C[C@@H]1CNc2c(sc3ccc4nc(-c5ccc(O)cc5)ccc4c23)C(=O)N1` the “%Inh” value was 7%. For `COc1cccc(C2=C(Nc3cccc(Cl)c3)C(=O)NC2=O)c1` [SB-341556], the “%Inh” value was 0%. `CCn1c(-c2nonc2N)nc2cncc(Br)c21` [SB-738004] was tested, and the “%Inh” value was 58%. For `COc1cc2c(Nc3ccc(NC(=O)c4ccccc4)cc3)ncnc2cc1OCCCN1CCOCC1` [GSK301329], the “%Inh” value was 0%. `O=C1NCCc2[nH]c(-c3ccncc3)cc21` was tested, and the “%Inh” value was 43%. In the case of `Cc1ccc(Nc2ccnc(Nc3ccc4c(c3)CS(=O)(=O)C4)n2)cc1O.Cl` [GW579362], the “%Inh” value is reported as 62%. For `O=C(Nc1n[nH]c2cc(-c3ccco3)ccc12)C1CC1` [SB-737447], the “%Inh” value was 0%. With `CN(c1cccc(CNc2nc(Nc3ccc4c(c3)CC(=O)N4)ncc2C(F)(F)F)c1)S(C)(=O)=O` the “%Inh” value was 39%. With `Cc1ccc(C(=O)Nc2ccc(Oc3ccc4nc(NC(=O)C5CC5)cn4c3)c(F)c2)c(=O)n1-c1ccccc1` the “%Inh” value was 0%. In the case of `COC(=O)c1cccc(NC(=O)NC2CCN(c3ccnc(NCc4ccc(F)cc4)n3)CC2)c1` [GSK1379860], the “%Inh” value is reported as 9%. For `Cl.c1ccc(Oc2ccc(Nc3ccnc4cc(-c5ccc(CN6CCNCC6)o5)ccc34)cc2)nc1` [GW567142], the “%Inh” value was 2%. In the case of `O=C(NCC1CC1)c1ccc(-c2cc(C(=O)NC3CC3)ccc2F)cc1` [GW810445], the “%Inh” value is reported as 15%. `C[C@@H](Oc1cc(-n2cnc3cc(-c4cnn(C)c4)ccc32)sc1C(N)=O)c1ccccc1Cl` [GSK580432] was tested, and the “%Inh” value was 0%. In the case of `CC(C)c1nc(-c2cccc(NS(=O)(=O)c3ccccc3)c2)c(-c2ccnc(Nc3ccc4c(c3)CN(C)CC4)n2)s1` [GSK1649598], the “%Inh” value is reported as 9%. `C[C@@H](Oc1cc(-n2cnc3ccc(-c4ccncc4)cc32)sc1C(N)=O)c1ccccc1Cl` [GSK483724] was tested, and the “%Inh” value was 3%. With `CCn1c(-c2nonc2N)nc2cncc(CNC3CCNCC3)c21.Cl` [SB-747651] the “%Inh” value was 17%. For `CC(C)S(=O)(=O)N1CCN(Cc2ccc3c(c2)nc(NC(=O)c2ccsc2)n3C[C@H](O)c2ccccc2)CC1` [GW635815], the “%Inh” value was 50%. For `COc1cc(Nc2nccc(N3CCC(NC(=O)c4cccc(C#N)c4)C3)n2)cc(OC)c1OC` (stereo not shown) [GSK1379751], the “%Inh” value was 11%. For `Cc1ccc(CC(=O)N2CCc3cc(-c4cn(C)c5ncnc(N)c45)ccc32)cc1` [GSK2634758], the “%Inh” value was 0%.
